From PubChem BioAssay
ELG1 repair inh = blocks ELG1-dependent DNA repair in HEK293T cells. HEK293T ELG1-luciferase reporter, luminescence, 16 h; DNA damage induced by 5-fluorouridine. hit rate 2.3% among 330,000. Potency, µM (doses to about 46.1 µM), actives largely listed as inhibitors; also: nearly all actives have a fitted effect of over 55% in size
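5-Fluorouridine DNA damage + compound/DMSO, 2,000 cells/well, 16 h, 37 °C/5% CO2. ONE-Glo, 30 min RT, luminescence. Readout = decrease in reporter signal.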
MCF10A rerep = DNA re-replication induction in MCF 10a cells | Potency, µM (titrated, usually from 46.1 µM), hits mostly activators | MCF 10A DNA re-replication, Hoechst nuclear intensity, 48 h | AID 624296 | hit rate 2.9% among 350,000; also: nearly all actives have a fitted effect of over 50% in size
SW480 rereplic = inducers of DNA re-replication in SW480 colon cancer cells. SW480 DNA re-replication, Hoechst DNA content imaging, 48 h. Potency, µM (highest dose often 46.1 µM), usual class: activators. hit rate 1.8% among 340,000; also: nearly all actives have a fitted effect of over 55% in size
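Compounds, transferred as 23 nL by pin tool, were incubated with cells for 48 hr; DNA content per nucleus was then quantified by Hoechst staining and fluorescence plate imaging.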
Gal4-VP16 FLuc = counter-screen for ROR gamma inhibitors: Gal4-VP16 reporter | Potency, µM (highest dose often 53.6 µM), usual class: inhibitors | Drosophila S2 Gal4-VP16 UAS-luciferase, luminescence, 20 h | AID 2546 | hit rate 3.5% among 310,000;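 also: Gal4-VP16 expression switched on by copper sulfate through the metallothionein promoter; nearly all actives have a fitted effect of over 50% in size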
RORg inh = inhibitors of mouse ROR gamma transcriptional activity. AID 2551. hit rate 5.4% among 310,000. Drosophila S2 Gal4-RORgamma UAS-luciferase reporter, 20 h. Potency, µM (titrated, usually from 53.6 µM), hits mostly inhibitors. P51450; also: nearly all actives have a fitted effect of over 60% in size
Target sequence (P51450 whole entry, looked up, the tested form may be a part): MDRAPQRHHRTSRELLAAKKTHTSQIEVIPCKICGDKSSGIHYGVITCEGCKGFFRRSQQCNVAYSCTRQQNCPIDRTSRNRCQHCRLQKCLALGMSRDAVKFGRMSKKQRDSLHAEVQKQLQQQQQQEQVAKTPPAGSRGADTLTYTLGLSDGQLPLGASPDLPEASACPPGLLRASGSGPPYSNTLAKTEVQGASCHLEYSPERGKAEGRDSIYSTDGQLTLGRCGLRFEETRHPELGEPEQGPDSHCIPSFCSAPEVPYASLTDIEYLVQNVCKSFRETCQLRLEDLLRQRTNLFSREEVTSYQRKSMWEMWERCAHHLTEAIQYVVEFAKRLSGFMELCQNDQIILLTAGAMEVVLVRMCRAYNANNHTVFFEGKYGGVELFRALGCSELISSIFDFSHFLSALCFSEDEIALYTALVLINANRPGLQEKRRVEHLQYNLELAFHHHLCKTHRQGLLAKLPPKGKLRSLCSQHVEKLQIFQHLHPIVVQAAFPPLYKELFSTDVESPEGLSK
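Read-out: Photinus luciferase luminescence; inhibitors lower reporter signal. Insect Schneider cells with Gal4-ROR gamma fusion under metallothionein promoter, UAS reporter; 700 uM final copper sulfate induction, 20 hr, ambient temperature.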
ELG1 FLuc counter = luciferase inhibition in cell-free luciferin readout for ELG1 hits. AID 624247. cell-free firefly luciferase luminescence counter-screen, ViewLux. hit rate 3% among 350. Potency, µM (titrated, usually from 46.1 µM), most hits filed as inhibitors. shares compounds with ELG1 repair inh
ELG1-Luc inh = inhibits ELG1-dependent DNA repair in HEK293T cells, confirmed | Potency, µM (highest dose often 46.1 µM), actives largely listed as inhibitors | hit rate 68% among 670 | AID 624248 | HEK293T ELG1-luciferase levels, luminescence; cells co-treated with 5-fluorouridine | shares compounds with ELG1 repair inh; also: nearly all actives have a fitted effect of over 55% in size
ELG1 MMS Luc = MMS-stimulated human ELG1 repair inhibition, confirmed. shares compounds with ELG1 repair inh. HEK293T luciferase-tagged ELG1 level, MMS stimulated. AID 624249. Potency, µM (top dose mostly 46.1 µM), hits mostly inhibitors. hit rate 53% among 670; also: nearly all actives have a fitted effect of over 60% in size
ELG1 5FU viab = confirmation of ELG1 repair inhibitors: viability with 5FU. shares compounds with ELG1 repair inh. cell viability with 5-FU, ELG1-dependent repair. Potency, µM (top dose mostly 46.1 µM), usual class: cytotoxic. 670 tested, under 10 active. AID 624250;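 also: ELG1-luc HEK293T cells cotreated with 5-fluorouridine at 10 µM final; viability measured 16 h after compound addition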
ELG1 MMS cell = confirmation of ELG1 repair inhibitors: viability with MMS | Cell viability with MMS, ELG1-dependent DNA repair | hit rate 33% among 670 | Potency, µM (top dose mostly 46.1 µM), usual class: cytotoxic | shares compounds with ELG1 repair inh | AID 624251;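 also: ELG1-luc HEK293T cells co-treated with 10 µM MMS; viability read 16 h after compound addition; nearly all actives have a fitted effect of over 60% in size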
ELG1 unstim viab = unstimulated viability counter-screen for ELG1 repair hits | shares compounds with ELG1 repair inh | cell viability counter-screen, unstimulated, luminescence | Potency, µM (titrated, usually from 45.9 µM), actives largely listed as cytotoxic | hit rate 8% among 900 | AID 624252;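 also: compound exposure lasted 16 hours before reading; nearly all actives have a fitted effect of over 55% in size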
FLuc biochem = firefly luciferase inhibition counter-screen; AID 624253; hit rate 10% among 350; shares compounds with ELG1 repair inh; purified firefly luciferase, luminescence counter-screen; Potency, µM (highest dose often 57.5 µM), actives largely listed as inhibitors
A number is an active result; [ ] = remark or other dose. Hits are enriched below; roughly 10% of the tested compounds scored in any of these assays. Calls follow the shape of the dose curve; as a rule, active = well fitted curve in the direction sought with a large enough effect; inconclusive = small, poorly fitted or top-dose-only effect, or another doubt; inactive = no such curve, though single readings can be large; an effect the other way counts as inactive or inconclusive.

How did COc1cc(OC)cc(C(=O)Nc2ccc(S(=O)(=O)N3CCOCC3)cc2)c1 do in these assays?
ELG1 repair inh: inactive; MCF10A rerep: inactive; SW480 rereplic: inactive; Gal4-VP16 FLuc: inactive; RORg inh: inactive

What do the screens show for `CC(=O)c1ccc(-n2c(C)c(C(C)=O)c3cc(O)ccc32)cc1`?
ELG1 repair inh: 2.1µM; MCF10A rerep: inactive; SW480 rereplic: inactive; Gal4-VP16 FLuc: inactive; RORg inh: inactive; ELG1-Luc inh: inconclusive; ELG1 MMS Luc: inactive; ELG1 5FU viab: inactive; ELG1 MMS cell: inactive; ELG1 unstim viab: inactive

Results for O=C(COC(=O)CCSc1ccccc1)NCc1ccccc1Cl ?
ELG1 repair inh: inconclusive; MCF10A rerep: inactive; SW480 rereplic: inactive; Gal4-VP16 FLuc: inactive; RORg inh: inactive

How did Cc1c(C)c2ccc(OCC(=O)N3CCN(C(=O)C4COc5ccccc5O4)CC3)cc2oc1=O (configuration not stated) do in these assays?
ELG1 repair inh: 1.83µM; MCF10A rerep: inactive; SW480 rereplic: inactive; Gal4-VP16 FLuc: inactive; RORg inh: inactive; ELG1-Luc inh: 3.97µM; ELG1 MMS Luc: inactive; ELG1 5FU viab: inconclusive; ELG1 MMS cell: inactive; ELG1 unstim viab: inconclusive

Results for COc1ccc(CNc2ncnc3sccc23)cc1 ?
ELG1 repair inh: 1.83µM; MCF10A rerep: inactive; SW480 rereplic: inactive; Gal4-VP16 FLuc: inconclusive; RORg inh: inconclusive; ELG1-Luc inh: inconclusive; ELG1 MMS Luc: 2.81µM; ELG1 5FU viab: inactive; ELG1 MMS cell: 2.81µM; ELG1 unstim viab: inconclusive

What do the screens show for `N#CC(C#N)=Cc1cc2ccccc2nc1N1CCOCC1`?
ELG1 repair inh: inactive; MCF10A rerep: inconclusive; SW480 rereplic: inactive; Gal4-VP16 FLuc: inconclusive; RORg inh: inactive

How did O=C(CNC(=O)c1cccc(F)c1)N/N=C/c1ccc([N+](=O)[O-])s1 do in these assays?
ELG1 repair inh: 2.9µM; MCF10A rerep: inconclusive; SW480 rereplic: 18µM; Gal4-VP16 FLuc: inactive; RORg inh: inactive; ELG1-Luc inh: inconclusive; ELG1 MMS Luc: 10µM; ELG1 5FU viab: inactive; ELG1 MMS cell: 14µM; ELG1 unstim viab: inactive

How did COc1ccc(-c2cc(C(F)(F)F)n3ncc(C(=O)NCC4CCCO4)c3n2)cc1OC (configuration not stated) do in these assays?
ELG1 repair inh: 0.58µM; MCF10A rerep: inconclusive; SW480 rereplic: inactive; Gal4-VP16 FLuc: inactive; RORg inh: inactive; ELG1 FLuc counter: inactive; ELG1-Luc inh: 0.89µM; ELG1 MMS Luc: inactive; ELG1 5FU viab: inconclusive; ELG1 MMS cell: inactive; ELG1 unstim viab: inactive; FLuc biochem: inactive

Results for Cc1cc(=O)oc2cc(OCC(=O)N3CCN(C(=O)C4COc5ccccc5O4)CC3)ccc12 (configuration not stated) ?
ELG1 repair inh: 1.16µM; MCF10A rerep: inactive; SW480 rereplic: inactive; Gal4-VP16 FLuc: inactive; RORg inh: inactive; ELG1-Luc inh: 2.23µM; ELG1 MMS Luc: inconclusive; ELG1 5FU viab: inconclusive; ELG1 MMS cell: inconclusive; ELG1 unstim viab: inactive

How did CC(NC(=O)c1cccs1)C(c1cccs1)N1CCOCC1 (configuration not stated) do in these assays?
ELG1 repair inh: inactive; MCF10A rerep: inactive; SW480 rereplic: inconclusive; Gal4-VP16 FLuc: inactive; RORg inh: inactive
